# Reference: PubChem BioAssay (EPA / NIEHS)
# Active and inactive are the calls of the source. Rule for the calls: active = hit-call score of the fitted dose curve at least 0.9, where 1 is the maximum; inactive = score below 0.9.
# Legend:
# [1] = ATG_Ets_CIS: Attagene CIS-FACTORIAL HepG2 Assay for human Erythroblast Transformation Specific (ETS) (AID 2282941); details: HepG2 ETS cis-reporter transcription, actives raise or lower the signal
# Summary of the method: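 Cis-regulated reporter mRNA induction in HepG2 (transient transfection), 24 h exposure, RT-PCR plus capillary electrophoresis detection; DMSO serves as negative control and baseline.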
# [2] = biological target: Hepatocyte nuclear factor 3-beta (Homo sapiens) (UniProt Q9Y261); experiment: ATG_FoxA2_CIS: Attagene CIS-FACTORIAL HepG2 Assay for human Forkhead box A2 (FOXA2) (AID 2282942); details: HepG2 cis-reporter transcription factor activity, 24 h; actives raise or lower the signal
# Hepatocyte nuclear factor 3-beta (Homo sapiens), sequence (Q9Y261 whole entry, looked up): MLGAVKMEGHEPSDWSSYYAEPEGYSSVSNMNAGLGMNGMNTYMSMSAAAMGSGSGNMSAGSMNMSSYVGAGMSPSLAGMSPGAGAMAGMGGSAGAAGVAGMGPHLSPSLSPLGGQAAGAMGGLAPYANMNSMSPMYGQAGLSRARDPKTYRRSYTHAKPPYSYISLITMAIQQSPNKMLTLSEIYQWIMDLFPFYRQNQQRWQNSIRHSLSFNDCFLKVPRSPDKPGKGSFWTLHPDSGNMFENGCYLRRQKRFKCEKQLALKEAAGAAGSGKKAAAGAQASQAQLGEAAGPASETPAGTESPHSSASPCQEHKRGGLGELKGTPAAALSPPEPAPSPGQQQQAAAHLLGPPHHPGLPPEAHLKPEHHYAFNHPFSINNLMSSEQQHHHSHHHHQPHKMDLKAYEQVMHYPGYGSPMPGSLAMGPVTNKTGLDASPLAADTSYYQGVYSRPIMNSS
# Summary of the method: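 HepG2 cells transiently transfected with multiple cis-regulated reporter transcription units, dosed for 24 h. Reporter mRNA measured by RT-PCR, 6-FAM labelling, HpaI digestion and capillary electrophoresis; bidirectional fitting against DMSO baseline.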
# [3] = ATG_GATA_CIS: Attagene CIS-FACTORIAL HepG2 Assay for human GATA Binding Protein (AID 2282944); details: HepG2 GATA cis-element reporter, Attagene multiplex mRNA; actives raise or lower the signal
# Summary of the method: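 Read-out: fluorescent reporter mRNA fragments resolved by capillary electrophoresis after RT-PCR. Human liver HepG2 cells carried transiently transfected cis-regulated reporter constructs; chemicals incubated 24 h; gain or loss of signal fitted relative to DMSO.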
# [4] = ATG_GLI_CIS: Attagene CIS-FACTORIAL HepG2 Assay for human Zinc Finger Protein GLI1 (AID 2282945); details: HepG2, Attagene cis-factorial reporter mRNA, GLI element; actives raise or lower the signal
# Summary of the method: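 Transiently transfected HepG2 cells report endogenous transcription factor activity via cis-element-driven reporter units. After 24 h compound exposure, reporter mRNA was measured by RT-PCR with capillary electrophoresis; bidirectional fitting against DMSO baseline.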
# [5] = ATG_GRE_CIS: Attagene CIS-FACTORIAL HepG2 Assay for human Glucocorticoid Response Elements (GRE) (AID 2282947); details: HepG2 GRE cis-reporter, Attagene multiplex mRNA; actives raise or lower the signal
# Summary of the method: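 Fluorescence intensity of reporter-specific cDNA fragments, separated by capillary electrophoresis, provides the signal. Constructs carry cis-regulating promoters in transiently transfected HepG2 liver cells; 24 h incubation; fitting is bidirectional against DMSO.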
# [6] = ATG_ISRE_CIS: Attagene CIS-FACTORIAL HepG2 Assay for human Interferon Regulatory Factor 1 (IRF1) binding to an Interferon-Stimulated Response Element (ISRE) (AID 2282948); details: HepG2 ISRE cis-reporter (Attagene), mRNA transcription readout; actives raise or lower the signal
# Summary of the method: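 Multiplexed mRNA reporter readout in human liver HepG2 cells: cis-element-driven reporters transfected, compound added for 24 h, transcripts amplified, fluorescently labelled and sized by capillary electrophoresis; curve fitting bidirectional against DMSO.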
# [7] = ATG_M_32_CIS: Attagene CIS-FACTORIAL HepG2 Assay for M32 Transcription Factor (Internal Marker) (AID 2282949); details: HepG2 Attagene cis-factorial M32 reporter, mRNA; actives raise or lower the signal;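 note: background control marker of the multiplexed CIS panel rather than a real target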
# Summary of the method: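 HepG2 human liver cells transiently transfected with cis-promoter-driven multiple reporter transcription units, dosed 24 h. Reporter mRNA quantified by RT-PCR, FAM-labelled primer extension, HpaI digest and capillary electrophoresis; bidirectional fit versus DMSO baseline.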
# [8] = ATG_M_06_CIS: Attagene CIS-FACTORIAL HepG2 Assay for M06 Transcription Factor (Internal Marker) (AID 2282950); details: HepG2 Attagene CIS-FACTORIAL M06 internal marker reporter; actives raise or lower the signal
# Summary of the method: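 Terse: HepG2, transient MRTU transfection (FuGene 6), 24 h dosing; total RNA, oligo(dT) RT, PCR, FAM label, HpaI cut, capillary electrophoresis; bidirectional fit vs DMSO baseline; background-control endpoint.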
# [9] = biological target: Hypoxia-inducible factor 1-alpha (Homo sapiens) (UniProt Q16665); experiment: ATG_HIF1a_CIS: Attagene CIS-FACTORIAL HepG2 Assay for human Hypoxia Inducible Factor 1 (HIF1A) (AID 2282951); details: HepG2 Attagene cis-factorial HIF1a reporter transcription; actives raise or lower the signal
# Hypoxia-inducible factor 1-alpha (Homo sapiens), sequence (Q16665 whole entry, looked up): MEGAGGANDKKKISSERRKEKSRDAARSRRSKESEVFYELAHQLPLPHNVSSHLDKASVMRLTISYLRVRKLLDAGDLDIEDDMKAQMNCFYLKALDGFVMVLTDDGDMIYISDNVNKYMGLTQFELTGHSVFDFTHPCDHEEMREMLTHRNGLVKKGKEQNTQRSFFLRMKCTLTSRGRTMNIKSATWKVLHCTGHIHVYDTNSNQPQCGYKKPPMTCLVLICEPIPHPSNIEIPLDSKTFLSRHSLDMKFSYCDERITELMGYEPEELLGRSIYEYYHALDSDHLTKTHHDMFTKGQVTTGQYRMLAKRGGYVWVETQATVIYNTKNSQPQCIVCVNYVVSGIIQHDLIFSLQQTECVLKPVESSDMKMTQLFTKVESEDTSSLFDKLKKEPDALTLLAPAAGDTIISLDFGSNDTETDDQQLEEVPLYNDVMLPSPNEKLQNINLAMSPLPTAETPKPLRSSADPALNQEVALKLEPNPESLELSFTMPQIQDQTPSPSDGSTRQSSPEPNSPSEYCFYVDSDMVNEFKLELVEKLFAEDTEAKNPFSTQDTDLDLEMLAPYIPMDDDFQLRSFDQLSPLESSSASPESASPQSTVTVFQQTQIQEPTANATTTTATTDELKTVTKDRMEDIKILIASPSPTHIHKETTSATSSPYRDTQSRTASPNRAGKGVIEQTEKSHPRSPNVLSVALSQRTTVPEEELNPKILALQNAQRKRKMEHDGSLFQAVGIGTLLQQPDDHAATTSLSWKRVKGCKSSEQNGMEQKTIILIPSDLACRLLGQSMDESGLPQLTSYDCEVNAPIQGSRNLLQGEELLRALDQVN
# Summary of the method: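 HepG2 cells transiently transfected with multiplexed cis-promoter reporter units; reporter mRNA read 24 h after dosing by RT-PCR, 6-FAM primer-extension labelling, HpaI digestion and capillary electrophoresis. Bidirectional fit versus DMSO baseline.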
# [10] = biological target: Heat shock factor protein 1 (Homo sapiens) (UniProt Q00613); experiment: ATG_HSE_CIS: Attagene CIS-FACTORIAL HepG2 Assay for human Heat Shock Transcription Factor 1 (HSE) (AID 2282953); details: HepG2 HSE cis-reporter, Attagene RNA transcription; actives raise or lower the signal
# Heat shock factor protein 1 (Homo sapiens), sequence (Q00613 whole entry, looked up, the tested form may be a part): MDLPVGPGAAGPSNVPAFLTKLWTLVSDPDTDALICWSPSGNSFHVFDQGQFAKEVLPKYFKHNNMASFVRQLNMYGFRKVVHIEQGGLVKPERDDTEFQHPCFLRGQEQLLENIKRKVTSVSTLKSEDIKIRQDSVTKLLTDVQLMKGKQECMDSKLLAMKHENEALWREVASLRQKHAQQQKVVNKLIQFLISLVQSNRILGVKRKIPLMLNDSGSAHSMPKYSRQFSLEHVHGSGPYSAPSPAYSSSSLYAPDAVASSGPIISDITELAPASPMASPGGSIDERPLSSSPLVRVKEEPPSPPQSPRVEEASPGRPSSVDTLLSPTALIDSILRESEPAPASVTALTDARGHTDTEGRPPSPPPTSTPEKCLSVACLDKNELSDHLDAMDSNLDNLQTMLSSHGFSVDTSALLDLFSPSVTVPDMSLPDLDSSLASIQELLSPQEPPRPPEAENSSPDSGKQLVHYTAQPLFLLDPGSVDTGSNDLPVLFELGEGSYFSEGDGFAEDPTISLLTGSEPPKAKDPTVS
# Summary of the method: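 Read-out: fluorescence of reporter-specific RT-PCR fragments separated by capillary electrophoresis. HepG2 carrying transfected cis-element reporter units; 24 h dosing; activity fitted in both directions relative to DMSO baseline.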
# [11] = ATG_MRE_CIS: Attagene CIS-FACTORIAL HepG2 Assay for human Metal Responsive Element (MRE) (AID 2282954); details: HepG2 MRE cis-reporter transcription, Attagene multiplex; actives raise or lower the signal
# Summary of the method: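 Measured here is mRNA induction from an MRE cis-element reporter in HepG2 after 24 h, quantified by fluorescence of labelled RT-PCR products on capillary electrophoresis; gain- and loss-of-signal fits use DMSO as baseline.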
# [12] = ATG_PBREM_CIS: Attagene CIS-FACTORIAL HepG2 Assay for human Phenobarbital-responsive Enhancer Module (PBREM) (AID 2282955); details: HepG2 PBREM cis-reporter, Attagene multiplexed transcription; actives raise or lower the signal
# Summary of the method: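 HepG2 cells transiently transfected with multiple cis-regulated reporter transcription units; endogenous factor activity at the PBREM element measured as reporter mRNA 24 h after dosing, via RT-PCR and capillary electrophoresis of fluorescent fragments; bidirectional fitting versus DMSO.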
# [13] = biological target: Paired box protein Pax-6 (Homo sapiens) (UniProt P26367); experiment: ATG_Pax6_CIS: Attagene CIS-FACTORIAL HepG2 Assay for human Paired Box 6 (PAX6) (AID 2282956); details: HepG2 CIS-FACTORIAL PAX6 reporter transcription, RNA readout; actives raise or lower the signal
# Paired box protein Pax-6 (Homo sapiens), sequence (P26367 whole entry, looked up): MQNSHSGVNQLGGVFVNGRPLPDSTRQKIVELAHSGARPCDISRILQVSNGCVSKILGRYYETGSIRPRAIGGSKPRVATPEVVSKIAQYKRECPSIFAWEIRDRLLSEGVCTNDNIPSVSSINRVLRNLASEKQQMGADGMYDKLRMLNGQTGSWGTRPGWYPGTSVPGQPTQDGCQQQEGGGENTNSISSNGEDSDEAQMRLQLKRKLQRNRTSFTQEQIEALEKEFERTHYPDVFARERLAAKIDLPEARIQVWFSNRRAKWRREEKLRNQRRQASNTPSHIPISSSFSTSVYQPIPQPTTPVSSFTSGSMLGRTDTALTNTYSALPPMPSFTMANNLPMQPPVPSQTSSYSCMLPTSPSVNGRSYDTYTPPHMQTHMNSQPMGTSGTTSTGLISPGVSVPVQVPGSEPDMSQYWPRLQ
# Summary of the method: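 Fluorescent RT-PCR products separated by capillary electrophoresis report PAX6-linked promoter mRNA in HepG2 cells 24 h post-dose. Curves fitted bidirectionally, DMSO as negative control.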
# [14] = ATG_PXRE_CIS: Attagene CIS-FACTORIAL HepG2 Assay for human Pregnane X Receptor Element (PXRE) (AID 2282957); details: HepG2 Attagene CIS-FACTORIAL PXRE reporter, mRNA; actives raise or lower the signal
# Summary of the method: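 Reporter transcripts under endogenous PXR-responsive cis-regulation quantified from total RNA of transfected HepG2 cells 24 h post-dosing, via RT-PCR with fluorescent primer extension and capillary electrophoresis. Gain or loss of signal fitted against DMSO baseline.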
# [15] = ATG_FoxO_CIS: Attagene CIS-FACTORIAL HepG2 Assay for human Forkhead box O (FoxO) (AID 2282943); details: HepG2 Attagene cis-reporter, FoxO element, mRNA; actives raise or lower the signal
# Summary of the method: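 HepG2 cells transiently transfected with cis-element-driven reporter units report endogenous FoxO activity. After 24 h chemical exposure, reporter mRNA quantified by RT-PCR, fluorescent labeling, HpaI digestion and capillary electrophoresis; bidirectional fit versus DMSO.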
# [16] = biological target: Hepatocyte nuclear factor 6 (Homo sapiens) (UniProt Q9UBC0); experiment: ATG_HNF6_CIS: Attagene CIS-FACTORIAL HepG2 Assay for human Hepatocyte Nuclear Factor 6 (HNF6) (AID 2282952); details: HepG2 Attagene cis-factorial HNF6 reporter transcription; actives raise or lower the signal
# Hepatocyte nuclear factor 6 (Homo sapiens), sequence (Q9UBC0 whole entry, looked up): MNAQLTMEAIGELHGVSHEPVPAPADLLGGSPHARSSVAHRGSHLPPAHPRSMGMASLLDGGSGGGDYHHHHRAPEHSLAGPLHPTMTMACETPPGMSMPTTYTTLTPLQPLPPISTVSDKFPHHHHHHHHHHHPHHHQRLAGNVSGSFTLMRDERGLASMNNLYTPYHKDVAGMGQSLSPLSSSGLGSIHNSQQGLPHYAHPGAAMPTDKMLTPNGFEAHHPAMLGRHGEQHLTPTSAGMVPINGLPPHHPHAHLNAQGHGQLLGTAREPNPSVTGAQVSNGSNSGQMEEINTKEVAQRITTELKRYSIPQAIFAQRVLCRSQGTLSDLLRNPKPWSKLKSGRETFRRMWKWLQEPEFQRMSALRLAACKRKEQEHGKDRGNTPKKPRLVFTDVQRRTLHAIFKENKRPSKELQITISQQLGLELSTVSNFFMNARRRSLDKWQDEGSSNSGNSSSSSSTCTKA
# Summary of the method: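 Endogenous factor activity read in transiently transfected HepG2 via promoter-regulated reporter transcripts. RNA harvested 24 h post-dosing, reverse-transcribed, PCR-amplified, FAM-labelled, HpaI-digested and resolved by capillary electrophoresis; fitted in both directions against DMSO.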
# [17] = ATG_RORE_CIS: Attagene CIS-FACTORIAL HepG2 Assay for human RAR-related Orphan Receptor Element (RORE) (AID 2282959); details: HepG2 Attagene cis-factorial RORE reporter, mRNA; actives raise or lower the signal
# Summary of the method: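 HepG2 cells transiently transfected with multiple cis-element reporter transcription units, exposed to chemical for 24 h. Reporter mRNA quantified by RT-PCR, 6-FAM primer-extension labeling, HpaI digestion and capillary electrophoresis; bidirectional fit versus DMSO baseline.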
# [18] = ATG_PPRE_CIS: Attagene CIS-FACTORIAL HepG2 Assay for human Peroxisome Proliferator-activated Response Element (PPRE) (AID 2282958); details: HepG2 PPRE cis-element reporter, Attagene transcription factor profiling; actives raise or lower the signal
# Summary of the method: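 HepG2 cells transiently transfected with multiplexed cis-element reporter units measure endogenous transcription factor activity. After 24 h compound exposure, reporter mRNA is quantified by RT-PCR, 6-FAM labeling, HpaI digestion and capillary electrophoresis; bidirectional fits are made against DMSO baseline.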
SMILES,outcome [1],outcome [2],outcome [3],outcome [4],outcome [5],outcome [6],outcome [7],outcome [8],AC50 [9],outcome [10],outcome [11],outcome [12],outcome [13],outcome [14],outcome [15],outcome [9],outcome [16],outcome [17],outcome [18]
Oc1c(Cl)cc(Cl)cc1Cl,inactive,inactive,inactive,inactive,inactive,inactive,inactive,inactive,41.6 µM (active),inactive,inactive,inactive,inactive,inactive,,,,,
CCOC(=O)C(SP(=S)(OC)OC)c1ccccc1 (configuration not stated),inactive,inactive,inactive,inactive,inactive,inactive,inactive,,,inactive,,inactive,inactive,,inactive,inactive,inactive,inactive,
Cc1cc(Cl)ccc1N,inactive,inactive,inactive,inactive,inactive,inactive,inactive,inactive,,inactive,inactive,inactive,inactive,,inactive,inactive,inactive,inactive,
O=c1[nH]c(=O)n(Cl)c(=O)n1Cl,inactive,inactive,inactive,inactive,inactive,inactive,inactive,inactive,,inactive,inactive,,inactive,,inactive,inactive,inactive,,
OCCN(CCO)CCO,inactive,inactive,inactive,inactive,,inactive,inactive,inactive,,,inactive,inactive,inactive,inactive,inactive,inactive,inactive,,
CC[N+](CC)(CC)CC,inactive,inactive,inactive,inactive,inactive,inactive,inactive,inactive,,inactive,inactive,inactive,inactive,inactive,inactive,inactive,inactive,inactive,inactive
Clc1cccc(Cl)c1Cl,inactive,inactive,inactive,inactive,inactive,inactive,inactive,inactive,,inactive,,inactive,inactive,inactive,inactive,inactive,inactive,inactive,inactive
